“And” between values parts separate entries of the source, which are not always exact repeats. Equal values may be shown once. Inconclusive results are not listed. Entries that show only a call come without a potency. More than one record can exist for a structure, and the calls need not agree. The source made the active and inactive calls. The call rests on the fitted dose curve; in most records, active means well fitted curve in the direction sought with a large enough effect in the repeat runs; inconclusive means weak or mixed curves; inactive means no such curve, though single readings can be large; an effect the other way counts as inactive or inconclusive. Positions of bridges follow the written chain, without caps; N, C: chain ends. Non-standard residues stand in square brackets, D forms with d. Residues, ends and D or L forms follow the SMILES beside them. *: point of attachment. X1 = CC[C@@H](C)[C@@H](N)C1=N[C@H](C(=O)*)CS1; Dab(CH2SO3H) = N[C@@H](CCNCS(=O)(=O)O)C(=O)O; d(aIle) = CC[C@H](C)[C@@H](N)C(=O)O; X3 = CC[C@@H](C)CCCCC(=O)*; dOrn = NCCC[C@@H](N)C(=O)O; Dab = NCC[C@H](N)C(=O)O
Experiments:
[1] = qHTS assay to identify aromatase inhibitors - cell viability counter screen (AID 743084);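 further: cells stimulated with testosterone during compound exposure; nearly all actives have a fitted effect of over 55% in size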
[2] = target: Aryl hydrocarbon receptor (Homo sapiens) (UniProt P35869); experiment: qHTS assay to identify small molecule that activate the aryl hydrocarbon receptor (AhR) signaling pathway (AID 743085); further: nearly all actives have a fitted effect of over 15% in size
Summary of the method: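 HepG2 cells (HG2L7.5c1) stably carrying a firefly luciferase reporter driven by 20 dioxin responsive elements were exposed to compound for 24 h at 37C after a 5 h settling period; luminescence rise (ONE-Glo) indicated activation.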

[3] = qHTS assay to identify small molecule that activate the aryl hydrocarbon receptor (AhR) signaling pathway - cell viability counter screen (AID 743086); further: nearly all actives have a fitted effect of over 45% in size
Summary of the method: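 Cytotoxicity counter screen: CellTiter-Fluor signal (30 min, 37 C) in 4000 HepG2 cells/well carrying the DRE-luciferase reporter, following 24 h compound exposure at 37 C.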
Potency means the concentration at half of the fitted maximal effect.

Aryl hydrocarbon receptor (Homo sapiens), sequence (P35869 whole entry, looked up): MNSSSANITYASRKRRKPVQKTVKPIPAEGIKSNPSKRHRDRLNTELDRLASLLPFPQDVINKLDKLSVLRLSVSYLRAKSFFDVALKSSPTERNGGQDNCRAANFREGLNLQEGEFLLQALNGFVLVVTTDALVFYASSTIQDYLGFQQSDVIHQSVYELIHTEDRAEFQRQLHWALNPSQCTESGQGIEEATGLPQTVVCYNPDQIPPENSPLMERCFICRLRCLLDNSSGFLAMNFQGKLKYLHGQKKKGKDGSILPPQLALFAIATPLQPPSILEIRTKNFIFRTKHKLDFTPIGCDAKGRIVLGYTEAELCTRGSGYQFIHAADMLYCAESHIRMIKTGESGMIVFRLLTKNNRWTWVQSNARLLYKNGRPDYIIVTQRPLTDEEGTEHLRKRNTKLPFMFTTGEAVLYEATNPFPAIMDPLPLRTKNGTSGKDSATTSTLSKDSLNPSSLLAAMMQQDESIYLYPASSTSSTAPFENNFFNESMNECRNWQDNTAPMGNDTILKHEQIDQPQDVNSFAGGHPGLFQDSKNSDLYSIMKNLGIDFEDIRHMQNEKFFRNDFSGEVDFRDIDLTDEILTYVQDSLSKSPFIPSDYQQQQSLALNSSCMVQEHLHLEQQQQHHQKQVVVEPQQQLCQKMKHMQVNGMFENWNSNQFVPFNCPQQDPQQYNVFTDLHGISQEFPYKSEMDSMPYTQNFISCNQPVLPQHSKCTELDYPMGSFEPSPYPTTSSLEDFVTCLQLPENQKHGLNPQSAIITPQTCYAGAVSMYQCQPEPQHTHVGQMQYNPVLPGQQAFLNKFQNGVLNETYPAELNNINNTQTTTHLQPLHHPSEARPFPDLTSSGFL

SMILES | Potency [1] | Potency [2] | Potency [3]
O=C(O)[C@@H]1C[C@H](CP(=O)(O)O)CCN1 | inactive | inactive | inactive
CN=C(N)NCCC[C@H](N)C(=O)O | inactive | inactive | inactive
CC1CCCCN1CCCOC(=O)c1ccccc1 (centres undefined) | inactive | inactive | 
CCOc1ccc(S(=O)(=O)O)c2cccnc12 | inactive | inactive | 
CC12CCC(C1)C(C)(C)C2=O (centres undefined) | inactive | inactive | inactive
O=C1[O][Bi][O]c2ccccc21 | inactive |  | 
COc1cccc2c1[C@@H]1CN(CCCCn3c(=O)[nH]c4c(sc5ncc(-c6ccccc6)nc54)c3=O)C[C@@H]1CO2 | 26.6 µM (active) |  | 
NC(=O)c1cc[n+](CC2=C(C(=O)O)N3C(=O)[C@@H](NC(=O)C(c4ccccc4)S(=O)(=O)[O-])[C@H]3SC2)cc1 (some centres undefined) | inactive | inactive | inactive
CCCCCCCCCCCCCCCCCCOCC(COP(=O)([O-])OCC[N+](C)(C)C)OC (centres undefined) | inactive | inactive | inactive
C[S+](C)CCC(N)C(=O)O (centres undefined) | inactive | inactive | 
CO[C@H]1C[C@@H]2CC[C@@H](C)[C@@](O)(O2)C(=O)C(=O)N2CCCC[C@H]2C(=O)O[C@H]([C@H](C)C[C@@H]2CC[C@@H](O)[C@H](OC)C2)CC(=O)[C@H](C)C=C(C)[C@@H](O)[C@@H](OC)C(=O)[C@H](C)C[C@H](C)/C=C/C=CC=C1C | 23.7 µM (active) and 26.6 µM (active) | inactive | 
CCc1ncnc2cc(OC)c(OC)cc12 | inactive | inactive | inactive
CC[C@@H](C)CCCCC(=O)N[C@@H](CCNCS(=O)(=O)O)C(=O)N[C@H](C(=O)N[C@@H](CCNCS(=O)(=O)O)C(=O)N[C@H]1CCNC(=O)[C@H]([C@@H](C)O)NC(=O)[C@H](CCNCS(=O)(=O)O)NC(=O)[C@H](CCNCS(=O)(=O)O)NC(=O)[C@H](CC(C)C)NC(=O)[C@@H](CC(C)C)NC(=O)[C@H](CCNCS(=O)(=O)O)NC1=O)[C@@H](C)O (X3-[Dab(CH2SO3H)]T[Dab(CH2SO3H)][Dab][Dab(CH2SO3H)][dL]L[Dab(CH2SO3H)][Dab(CH2SO3H)]T; lactam 4-C) | inactive | inactive | 
CC[C@@H](C)[C@@H](N)C1=N[C@H](C(=O)N[C@@H](CC(C)C)C(=O)N[C@@H](CCC(=O)O)C(=O)N[C@@H](C(=O)N[C@@H]2CCCCNC(=O)[C@@H](CC(N)=O)NC(=O)[C@@H](CC(=O)O)NC(=O)[C@@H](Cc3cnc[nH]3)NC(=O)[C@@H](Cc3ccccc3)NC(=O)[C@@H]([C@H](C)CC)NC(=O)[C@@H](CCCN)NC2=O)[C@@H](C)CC)CS1 (X1-LE[d(aIle)][dK][dOrn][dI][dF][dH][dD][dN]; lactam 4-C) | inactive | inactive | inactive
CNCCC=C1c2ccccc2CCc2ccccc21 | inactive | inactive | 
NC(=O)[C@H]1O[C@@H](O)[C@H](O)[C@@H](O)[C@@H]1O | inactive | inactive | inactive
NC(N)=NCC1COC2(CCCCC2)O1 (centres undefined) | inactive | inactive | inactive
CON=C1C[C@]2(C[C@@H]3C[C@@H](C/C=C(\C)C[C@@H](C)/C=C/C=C4\CO[C@@H]5[C@H](O)C(C)=C[C@@H](C(=O)O3)[C@]45O)O2)O[C@H](/C(C)=C/C(C)C)[C@H]1C | inactive | inactive | inactive
Nc1nc(NC2CC2)c2ncn([C@@H]3C=C[C@@H](CO)C3)c2n1 | inactive | 8.41 µM (active) | inactive
Cc1cc(-c2ccc(N=Nc3ccc4c(S(=O)(=O)O)cc(S(=O)(=O)O)c(N)c4c3O)c(C)c2)ccc1N=Nc1ccc2c(S(=O)(=O)O)cc(S(=O)(=O)O)c(N)c2c1O | 23.7 µM (active) | inactive | inactive and 29.8 µM (active)
N[C@@H](Cc1ccc(O)c(O)c1)C(=O)O | inactive | inactive | inactive
CC(C)(Oc1ccc(C2CCCc3ccccc32)cc1)C(=O)O (centres undefined) | inactive | inactive | inactive
O=C(O)Cc1nn(Cc2ccc(Br)cc2F)c(=O)c2ccccc12 | inactive | inactive | inactive
CCOC(=O)Cc1ccc(-c2ccccc2)cc1 | inactive | inactive | inactive
NC(=S)NS(=O)(=O)c1ccc(N)cc1 | inactive | inactive | 
O=C(O)COc1ccc(C(=O)c2cccs2)c(Cl)c1Cl | inactive | inactive | inactive
Nc1ccc(N)c([N+](=O)[O-])c1 | 61.1 µM (active) | 24.3 µM (active) | 

Reference: PubChem BioAssay (Tox21)
